Source: PMC5540273 (PLoS ONE, 2017)

Key:
Details in all cases: concentration: 1 μM, replicates: in singlicate; n = 1
[1] = tested on: MAP3K4
[2] = tested on: MAP4K2
[3] = tested on: MAP4K3
[4] = tested on: MAP4K4
[5] = tested on: MAP4K5
[6] = tested on: MAPKAPK2
[7] = tested on: MAPKAPK5
[8] = tested on: MARK1
[9] = tested on: MARK2
[10] = tested on: MARK3
[11] = tested on: MARK4
[12] = tested on: MAST1
[13] = tested on: T1, MEK1
T1 construct: gene MAP2K1

[14] = tested on: T2, MEK2
T2 construct: gene MAP2K2

[15] = tested on: T3, MEK3
T3 construct: gene MAP2K3

[16] = tested on: T4, MEK4
T4 construct: gene MAP2K4

[17] = tested on: T5, MEK5
T5 construct: gene MAP2K5

[18] = tested on: T6, MEK6
T6 construct: gene MAP2K6

[19] = tested on: MELK
[20] = tested on: MERTK
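Also: KINOMEscan kinase panel screen.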

SMILES	%Inh [1] [%]	%Inh [2] [%]	%Inh [3] [%]	%Inh [4] [%]	%Inh [5] [%]	%Inh [6] [%]	%Inh [7] [%]	%Inh [8] [%]	%Inh [9] [%]	%Inh [10] [%]	%Inh [11] [%]	%Inh [12] [%]	%Inh [13] [%]	%Inh [14] [%]	%Inh [15] [%]	%Inh [16] [%]	%Inh [17] [%]	%Inh [18] [%]	%Inh [19] [%]	%Inh [20] [%]
Cc1ccccc1COc1cc(-n2cnc3cc(Cl)ccc32)sc1C(N)=O [GW813349]	20	0	0	12	20	0	0	0	0	14	8	0	6	14	19	0	59	0	33	16
FC(F)(F)c1ccc(-c2ncn(CCCN3CCOCC3)c2-c2ccncc2)cc1 [SB-217780]	7	0	0	0	0	12	22	9	0	3	20	23	0	0	27	3	33	0	2	0
CCC(=O)c1c(-c2ccccc2)c2cc(Cl)ccc2c(=O)n1Cc1cc(S(C)(=O)=O)n(CC(F)F)n1	9	0	0	0	0	0	5	0	1	0	0	0	1	12	0	18	0	0	0	0
CN(C)c1cc(-c2ccc3c(N)n[nH]c3c2)nc(N)n1 [GSK2219329]	0	0	0	9	7	0	0	0	0	0	1	0	0	0	0	0	13	8	0	21
CCC(=O)c1c(-c2ccccc2)c2cc(Cl)ccc2c(=O)n1Cc1cc(S(C)(=O)=O)n(CC(N)=O)n1	0	0	0	0	0	0	0	0	0	6	5	0	1	40	0	0	15	0	0	0
COc1cc(Nc2nccc(N3CCC(NC(=O)C4COc5ccccc5O4)C3)n2)cc(OC)c1OC (stereo not drawn) [GSK1379761]	22	0	2	6	0	0	0	0	0	0	0	0	25	0	0	0	97.2	0	11	36
COc1cc(Nc2ccnc3ccc(C(F)(F)F)cc23)cc(OC)c1OC [GW577382]	7	1	0	15	4	0	0	8	0	0	11	4	14	0	0	32	50	0	13	27
COc1ccc(-c2cc3c(C)nc(N)nc3n([C@H]3CC[C@H](O)CC3)c2=O)cn1	0	0	3	0	0	0	0	0	0	0	0	0	0	0	0	0	0	0	3	0
CCn1c(-c2nonc2N)nc2ccccc21 [SB-693162/GW549034]	0	4	0	0	0	0	33	0	25	0	0	5	30	25	47	48	18	0	15	0
CCC(=O)c1c(-c2ccccc2)c2cc(Cl)ccc2c(=O)n1Cc1cc(C(=O)NC2CC2)n(C)n1	23	0	30	0	0	8	0	13	0	0	13	47	6	3	2	8	11	22	0	5
Nc1n[nH]c2nnc(-c3ccccc3)c(-c3ccccc3)c12 [GW554060]	0	0	0	0	0	22	0	0	0	0	0	9	0	0	5	14	30	0	18	0
C[C@@H]1CC[C@H](C(=O)NC2CCCCC2)CN1c1cc(-c2ccc3c(N)n[nH]c3c2)nc(N)n1 [GSK2291363]	28	0	0	7	0	0	0	3	3	0	11	0	0	0	18	27	35	9	26	33
COC(=O)c1c(-c2ccccc2)c2cc(Br)ccc2c(=O)n1Cc1ccc(NC(=O)CCC(=O)O)cc1	38	0	0	0	0	16	4	7	6	0	4	29	0	3	11	10	10	21	7	3
O=C(Nc1ccc2c(c1)OCO2)NC1CCN(c2ccnc(NCc3ccc(F)cc3)n2)CC1 [GSK1379859]	0	0	0	3	0	13	0	8	0	0	20	0	0	0	6	0	8	0	100	26
CC(C)(C)c1ccc(C(=O)Nc2cn3cc(-c4ccccc4)ccc3n2)cc1	7	0	33	5	0	12	0	0	19	0	0	0	0	45	25	0	75	0	0	0
Nc1ncnc2c1ncn2-c1cccc(F)c1 [SKF-97560]	16	38	0	0	0	0	39	0	0	0	0	19	34	31	43	22	31	0	22	24
Cl.NS(=O)(=O)c1cccc(Nc2cc(-c3ccc(F)cc3)n[nH]2)c1 [GW824645]	1	0	0	0	0	0	0	0	19	14	6	9	12	45	22	27	70	0	0	0
OCCCNc1nccc(-c2c(-c3cccc(C(F)(F)F)c3)nn3cc(C(F)(F)F)ccc23)n1 [GW630813]	4	0	0	6	2	7	0	0	0	0	0	0	0	0	0	0	7	0	0	12
O=C(Nc1n[nH]c2nc(-c3ccccc3)c(Br)cc12)C1CC1 [SB-708998]	0	1	0	17	13	0	0	0	0	0	0	0	0	0	0	21	42	0	6	27
Cc1nnc(-c2ccc3ncn(-c4ccc(S(C)=O)cc4)c3c2)o1 (stereo not drawn)	16	100	0	0	0	11	0	0	0	2	0	0	2	22	15	8	0	13	13	1
O=C1NC(=O)C(c2ccccc2)=C1Nc1cccc(O)c1 [SB-390534]	24	26	0	1	0	27	20	3	9	22	0	33	16	14	10	12	29	0	4	9

SMILES	%Inh [1] [%]	%Inh [2] [%]	%Inh [3] [%]	%Inh [4] [%]	%Inh [5] [%]	%Inh [6] [%]	%Inh [7] [%]	%Inh [8] [%]	%Inh [9] [%]	%Inh [10] [%]	%Inh [11] [%]	%Inh [12] [%]	%Inh [13] [%]	%Inh [14] [%]	%Inh [15] [%]	%Inh [16] [%]	%Inh [17] [%]	%Inh [18] [%]	%Inh [19] [%]	%Inh [20] [%]
O=C(NCc1cccs1)c1cc(C(=O)c2c(Cl)cccc2Cl)c[nH]1 [GW823670]	0	0	0	0	3	0	0	0	0	50	0	0	4	25	1	0	7	5	26	0
CCn1c(-c2ccoc2)nc2cnccc21 [SB-733887]	0	0	0	11	5	16	0	0	0	3	0	9	18	0	5	14	38	0	22	5
Cc1nn2c(=O)cc(N3CCOCC3)nc2n1Cc1cccc(Cl)c1Cl [GSK2342769]	7	0	0	0	0	15	0	0	0	0	0	2	0	0	0	31	0	0	8	10
Cc1cc(Nc2nc(-c3cccc(C)n3)nc3ccccc23)ccn1 [GW872411]	0	0	12	0	0	0	0	21	13	22	27	0	2	9	12	0	4	0	0	25
COc1ccc(-c2coc3ccc(-c4nnc(SCc5cccc(C#N)c5)o4)cc23)cc1	11	0	13	13	12	0	18	20	18	10	13	31	4	13	0	38	21	16	11	0
COc1cccc(C2=C(N(C)c3ccccc3)C(=O)NC2=O)c1 [SB-334865]	12	0	0	0	0	17	0	0	0	0	1	0	0	0	0	4	6	0	0	18
CCc1nc(-c2cccc(C)c2)c(-c2ccncc2)s1	0	0	0	17	0	0	0	0	11	0	0	0	2	48	23	0	34	0	0	0
Cc1cccc(-c2nc(Nc3ccc4c(cnn4C)c3)c3ccccc3n2)n1 [GW876731]	10	0	0	0	0	0	0	12	0	34	8	100	0	0	0	0	0	5	0	0
Fc1cccc(CSc2nnc(-c3ccc4c(c3)CCO4)o2)c1	0	8	0	0	0	25	16	0	20	5	0	0	3	5	6	5	14	0	0	2
Cc1c(Cn2c(C)nn3c(=O)cc(N4CCO[C@H](C)C4)nc23)cccc1C(F)(F)F [GSK2373690]	43	0	0	3	0	23	0	0	0	0	0	0	0	0	0	12	1	0	0	14
Cc1cccc(-c2cc(-c3c[nH]nc3-c3ccccn3)ccn2)c1 [GW679395]	13	0	0	0	0	17	0	0	0	0	0	0	0	0	0	36	27	0	0	12
CCCC(=O)Nc1n[nH]c2ncc(-c3cccc4ccccc34)cc12 [SB-642057]	34	0	12	8	7	8	0	2	0	0	0	0	4	8	0	0	12	0	33	0
Nc1ncnc2c1ncn2-c1ccc(Cl)cc1 [AH2635]	0	0	0	12	0	10	0	0	0	3	13	0	0	0	0	12	48	0	0	10
COc1cc(OC)cc(-c2cc3cnc(N)nc3nc2NC(=O)NC(C)(C)C)c1	32	0	0	0	0	0	0	0	8	0	0	0	0	0	0	0	0	0	0	0
O=C(Nc1n[nH]c2nc(-c3ccccc3)c(Cl)cc12)C1CC1 [SB-734909]	5	0	15	1	9	22	0	30	0	0	25	12	11	0	45	24	50	0	0	0
COc1cc2ncn(-c3cc(OCc4ccc(S(C)(=O)=O)cc4)c(C(N)=O)s3)c2cc1OC [GW869979]	0	26	0	0	0	0	31	0	10	0	0	5	30	25	28	6	81	0	8	0
Nc1nc(N)c2nc(-c3ccccc3)[nH]c2n1 [SKF-12778]	26	26	0	26	21	13	5	1	0	0	11	0	0	13	0	1	18	0	9	47
COc1cc2ncn(-c3cc(OCCCc4ccccc4)c(C(N)=O)s3)c2cc1OC [GSK205189]	16	0	0	14	39	7	0	0	0	0	0	0	0	0	0	0	96.8	0	0	0
COc1cc2nccc(Nc3ccc(OCc4ccc(NC(C)=O)cc4)cc3)c2cc1OC.Cl [GW440135]	37	1	0	0	0	28	0	0	0	0	8	0	19	0	14	2	99.6	0	0	40
CCc1ccc(-c2ccc3c(c2)-c2nn(C)cc2S(=O)(=O)N3C)cc1	1	0	0	19	22	0	0	24	0	0	16	0	53	18	17	0	27	0	0	0
CCS(=O)(=O)c1ccc(OC)c(Nc2ncc(-c3ccc(F)cc3)o2)c1.Cl [GW591947]	22	0	0	5	0	1	0	0	0	0	0	0	0	0	0	6	18	0	0	28
